PubChem BioAssay (NCATS)
Results filed as inconclusive are left out. Entries that show only a call come without a potency. A number with no mark means an inactive call. Activity calls are given as the source filed them. The call rests on the fitted dose curve; in most records, active means well fitted curve in the direction sought with a large enough effect; inconclusive means small, poorly fitted or top-dose-only effect, or another doubt; inactive means no such curve, though single readings can be large; an effect the other way counts as inactive or inconclusive. Peptide text beside a SMILES is read from it.

Target: Cellular tumor antigen p53 (Homo sapiens) (UniProt P04637)
Sequence (P04637 whole entry, looked up): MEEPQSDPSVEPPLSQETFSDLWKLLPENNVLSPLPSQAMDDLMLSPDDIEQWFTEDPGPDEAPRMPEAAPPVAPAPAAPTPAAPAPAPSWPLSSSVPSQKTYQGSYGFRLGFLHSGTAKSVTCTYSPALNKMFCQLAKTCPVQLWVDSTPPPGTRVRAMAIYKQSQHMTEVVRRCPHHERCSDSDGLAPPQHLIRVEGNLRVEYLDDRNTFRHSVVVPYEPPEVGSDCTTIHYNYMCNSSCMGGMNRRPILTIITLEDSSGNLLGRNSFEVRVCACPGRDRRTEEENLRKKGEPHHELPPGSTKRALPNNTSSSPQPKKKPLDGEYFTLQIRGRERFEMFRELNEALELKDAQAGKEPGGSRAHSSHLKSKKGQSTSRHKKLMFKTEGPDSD
Assay: Primary qHTS for small molecule compounds that upregulate eGFP-tagged delta133p53alpha (in N-terminal) cells. (AID 2060322); further: nearly all actives have a fitted effect of over 75% in size; further: potency means the concentration at half of the fitted maximal effect;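 on activation: cells pre-induced with doxycycline then dosed without doxycycline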
Details: NCI-H358 eGFP-delta133p53alpha fluorescence, 24 h; activation: active compounds read high
Outline: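 NCI-H358 cells pre-induced 24 h with 10 ng/ml doxycycline for eGFP-delta133p53alpha, plated dox-free and exposed 24 h at 37C to titrated compounds. Fixed, Hoechst-stained; gated GFP peak intensity by laser scanning cytometry, normalized to DMSO (0%) and 57.5 uM 5-azacytidine (100%).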

| Compound | activation | Potency |
| --- | --- | --- |
| COc1cc(O)c2c(c1)C1=CC(O)C(O)CC1(C)OC2=O (centres undefined) | 2.29% |  |
| CC(C)OC(=O)N1CCC(Oc2ncnc3c2cnn3-c2ccc(S(C)(=O)=O)cc2F)CC1 | 4.3% |  |
| CC1(O)CC(O)C2C(C(=O)O)=COC(OC3OC(CO)C(O)C(O)C3OC(=O)/C=C/c3ccc(O)cc3)C21 (centres undefined) | -15.3% |  |
| COc1cc(O)c([C@@H](CC(=O)N2CC(C)CC(C)C2)c2ccc3c(c2)OCO3)c(OC)c1 (some centres undefined) | 28.3% |  |
| C=C[C@]1(C)C=C2CCC3C(C)(CCC[C@@]3(C)C(=O)O)C2CC1 (some centres undefined) | 3.57% |  |
| C=C1C(=O)O[C@@H]2C[C@@]3(C)CCC[C@H](C)C3=C[C@H]12 |  | 19 µM (active) |
| CC1=C(c2ccc(NC(=O)c3c(F)cccc3F)cc2)CN(c2nccs2)CC1 | 21.7% |  |
| CC(C)C1NC(=O)CNC(=O)C2CCCN2C(=O)C(Cc2c[nH]c3ccccc23)NC(=O)CNC(=O)C(Cc2ccc(O)cc2)NC(=O)CNC1=O (centres undefined) (cyclo(GVGYGWP); configuration not given here) | -6.25% |  |
| C/C(=N\O)c1ccc(OCC(=O)N2CCCCC2)cc1 | 3.35% |  |
| O=C(O)C[C@H]1CCC(=O)[C@@H]1C/C=C\CCOC1OC(CO)C(O)C(O)C1O (some centres undefined) | -3.82% |  |
| C=C1C(=O)O[C@@H]2/C=C(\CO)CC/C=C(/C=O)C[C@H](O)[C@@H]12 |  | 26.9 µM (active) |
| COc1cccc(OC)c1-c1ccc(C[C@H](NC(=O)c2c(Cl)cccc2Cl)C(=O)O)cc1 | 1.67% |  |
| COC(=O)[C@@H](O)[C@H]1[C@@]2(C)CC3(O)[C@@H](C(=O)[C@H]2O)[C@]24O[C@]25CC(=O)O[C@@H](c2ccoc2)[C@]5(C)CCC4[C@]13C (some centres undefined) | -13% |  |
| CC1(C)CC[C@]2(C(=O)O[C@@H]3O[C@H](CO[C@@H]4O[C@H](CO)[C@@H](O)[C@H](O)[C@H]4O[C@@H]4O[C@H](CO)[C@@H](O)[C@H](O)[C@H]4O)[C@@H](O)[C@H](O[C@@H]4O[C@H](CO)[C@@H](O)[C@H](O)[C@H]4O)[C@H]3O)CC[C@]3(C)C(=CCC4[C@@]5(C)CC[C@@H](O)[C@@](C)(C(=O)O[C@@H]6O[C@H](CO)[C@@H](O)[C@H](O)[C@H]6O)C5CC[C@]43C)[C@@H]2C1 (some centres undefined) | -7.63% |  |

Target: Aldehyde dehydrogenase, mitochondrial (Homo sapiens) (UniProt P05091)
Assay: qHTS for Inhibitors of the Aldehyde Dehydrogenase Family (ALDH2) Primary screen (AID 2061308); further: nearly all actives have a fitted effect of over 55% in size
Details: ALDH2 enzyme inhibition qHTS, 1536-well; series mostly up to 56 µM

| Compound | Potency | activity change, negative = inhibition |
| --- | --- | --- |
| CC(CCC1(O)OC2CC3C4CC=C5C[C@@H](O[C@@H]6O[C@H](CO)[C@@H](O[C@@H]7O[C@@H](C)[C@H](O)[C@@H](O)[C@H]7O)[C@H](O)[C@H]6O[C@@H]6O[C@@H](C)[C@H](O)[C@@H](O)[C@H]6O)CC[C@]5(C)C4CC[C@]3(C)[C@@]2(O)[C@@H]1C)CO[C@@H]1O[C@H](CO)[C@@H](O)[C@H](O)[C@H]1O (some centres undefined) | inactive |  |
| C=C1C[C@]23C[C@H]1CC[C@H]2[C@]1(C)CCC[C@@](C)(C(=O)O)[C@H]1[C@@H]3C(=O)O | inactive |  |
| Nc1c(S(=O)(=O)c2ccccc2)c2nc3ccccc3nc2n1-c1ccc(F)cc1 | inactive |  |
| Cc1cc(O[C@@H]2O[C@H](COC(=O)CC(=O)O)[C@@H](O)[C@H](O)[C@H]2O)c(C(C)C)cc1O | inactive |  |
| CCCCS(=O)(=O)N[C@@H](Cc1ccc(OCCCCC2CCNCC2)cc1)C(=O)O | inactive |  |
| CCN(CCNC(=O)Nc1ccccc1Br)c1cccc(C)c1 | inactive |  |
| COCC1OC(OC(C)(C)C2CCC3(C)C=C(C4CCC5C4(C)CC(O)C4OC(C(C)(C)OC6OC(CO)C(O)C(O)C6NC(C)=O)CCC45C)CCC3O2)C(NC(C)=O)C(O)C1O (centres undefined) | inactive |  |
| CC(NC(=O)c1ccccc1N)C(=O)O (centres undefined) | inactive |  |
| NC(N)=NC(=O)c1cnn(-c2cccc3ncccc23)c1C1CC1 | inactive |  |
| CC1=C2C[C@@]3(C)[C@@H](CCC[C@@H]3C)C[C@@]2(O)OC1=O | inactive |  |
| CC(C)[C@@H](C(=O)O)N1Cc2c(cc(O)c3c2O[C@]2(C3)[C@H](C)CCC3C(C)(C)[C@H](O)[C@H](O)C[C@@]32C)C1=O (some centres undefined) | inactive |  |
| COC(=O)C[C@@H]1C(C(=O)O)=CO[C@@H](O[C@@H]2O[C@H](CO)[C@@H](O)[C@H](O)[C@H]2O)/C1=C\COC(=O)/C=C\c1ccccc1 | inactive |  |
| CC(C)[C@H]1CC[C@@]2(O)COC(=O)[C@H]2[C@@H]1/C=C(\CO)C(=O)O | inactive |  |
| O=C(CCCCc1ccc2ccccc2c1)C(F)(F)F | inactive |  |
| O=C(Cc1ccc(Cl)cc1)Nc1cnccc1C(=O)O | inactive |  |
| COC(=O)C1=COC(OC2OC(CO)C(O)C(O)C2O)C2C(C)C(OC(=O)/C=C/c3ccc(O)cc3)C(O)C12 (centres undefined) | inactive |  |
| CC(=O)NC(C(=O)OC1CCC(C)(C)C2CC=C3C(=O)OCC3(O)C12C)C(C)C (centres undefined) | inactive |  |
| CCC(C)C(=O)O[C@H]1[C@H](O)[C@@]2(COC(C)=O)C(CC1(C)C)C1=CCC3[C@@]4(C)CC[C@H](O[C@@H]5O[C@H](C(=O)O)[C@@H](O)[C@H](O)[C@H]5O)[C@@](C)(CO)C4CC[C@@]3(C)[C@]1(C)C[C@@H]2O (some centres undefined) | inactive |  |
| C=C[C@]1(C)C[C@H](O)[C@H]2C(=C)C(=O)O[C@@H]2[C@H]1C(=C)CO | inactive |  |
| O=C(O)c1cc(O[C@@H]2O[C@H](CO)[C@@H](O)[C@H](O)[C@H]2O)ccc1O | inactive |  |

| Compound | Potency | activity change, negative = inhibition |
| --- | --- | --- |
| CC(C)(O)c1ccc2c(c1)C(=O)C[C@H]1[C@](C)(C(=O)O)CCC[C@]21C | inactive |  |
| C=CCc1ccc(O[C@@H]2O[C@H](CO[C@@H]3O[C@@H](C)[C@H](O)[C@@H](O)[C@H]3O)[C@@H](O)[C@H](O)[C@H]2O)cc1 | inactive |  |
| COc1ccc2c(c1)OC[C@]1(O)c3cc4c(cc3O[C@H]21)OCO4 | inactive |  |
| CC1OC(OC2C(C)OC(OC3C(O)C(CO)OC(O[C@H]4CC[C@@]5(C)C(CC[C@]6(C)C5CC=C5C7[C@@H](C)[C@H](C)CC[C@]7(C(=O)O)CC[C@]56C(=O)O)C4(C)C)C3O)C(O)C2O)C(O)C(O)C1O (some centres undefined) | inactive |  |
| CC1(C)CC[C@]2(C(=O)O)CC[C@]3(C)C(=CCC4[C@@]5(C)CC[C@H](O[C@@H]6O[C@H](C(=O)O)[C@@H](O[C@@H]7OC[C@@H](O)[C@H](O)[C@H]7O)[C@H](O)[C@H]6O)C(C)(C)C5CC[C@]43C)C2C1O (some centres undefined) | inactive |  |
| O=C(/C=C/c1ccc(O)cc1)OC[C@H]1O[C@@H](OC(=O)/C=C/c2ccccc2)[C@H](O)[C@@H](O)[C@@H]1O | inactive |  |
| COc1cc(O)c2c(c1)C1=CC(O)C(O)CC1(C)OC2=O (centres undefined) | inactive |  |
| CC(C)OC(=O)N1CCC(Oc2ncnc3c2cnn3-c2ccc(S(C)(=O)=O)cc2F)CC1 | inactive |  |
| CC1(O)CC(O)C2C(C(=O)O)=COC(OC3OC(CO)C(O)C(O)C3OC(=O)/C=C/c3ccc(O)cc3)C21 (centres undefined) | inactive |  |
| COc1cc(O)c([C@@H](CC(=O)N2CC(C)CC(C)C2)c2ccc3c(c2)OCO3)c(OC)c1 (some centres undefined) | inactive |  |
| C=C[C@]1(C)C=C2CCC3C(C)(CCC[C@@]3(C)C(=O)O)C2CC1 (some centres undefined) | inactive |  |
| C=C1C(=O)O[C@@H]2C[C@@]3(C)CCC[C@H](C)C3=C[C@H]12 | inactive |  |
| CC1=C(c2ccc(NC(=O)c3c(F)cccc3F)cc2)CN(c2nccs2)CC1 | inactive |  |
| CC(C)C1NC(=O)CNC(=O)C2CCCN2C(=O)C(Cc2c[nH]c3ccccc23)NC(=O)CNC(=O)C(Cc2ccc(O)cc2)NC(=O)CNC1=O (centres undefined) (cyclo(GVGYGWP); configuration not given here) | inactive |  |
| C/C(=N\O)c1ccc(OCC(=O)N2CCCCC2)cc1 | inactive |  |
| O=C(O)C[C@H]1CCC(=O)[C@@H]1C/C=C\CCOC1OC(CO)C(O)C(O)C1O (some centres undefined) | inactive |  |
| C=C1C(=O)O[C@@H]2/C=C(\CO)CC/C=C(/C=O)C[C@H](O)[C@@H]12 | inactive |  |
| COc1cccc(OC)c1-c1ccc(C[C@H](NC(=O)c2c(Cl)cccc2Cl)C(=O)O)cc1 | inactive |  |
| COC(=O)[C@@H](O)[C@H]1[C@@]2(C)CC3(O)[C@@H](C(=O)[C@H]2O)[C@]24O[C@]25CC(=O)O[C@@H](c2ccoc2)[C@]5(C)CCC4[C@]13C (some centres undefined) | inactive |  |
| CC1(C)CC[C@]2(C(=O)O[C@@H]3O[C@H](CO[C@@H]4O[C@H](CO)[C@@H](O)[C@H](O)[C@H]4O[C@@H]4O[C@H](CO)[C@@H](O)[C@H](O)[C@H]4O)[C@@H](O)[C@H](O[C@@H]4O[C@H](CO)[C@@H](O)[C@H](O)[C@H]4O)[C@H]3O)CC[C@]3(C)C(=CCC4[C@@]5(C)CC[C@@H](O)[C@@](C)(C(=O)O[C@@H]6O[C@H](CO)[C@@H](O)[C@H](O)[C@H]6O)C5CC[C@]43C)[C@@H]2C1 (some centres undefined) |  | 5.56% [at 11.2 µM] |
